Among the data in PubChem BioAssay (NCI) are growth values, retold here.

This is part of a sample that, as a whole, favours compounds with a hit. Of some 83,000 tested, about 20% had one in any assay.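 Method: cells in 96-well plates; compound added at one concentration; 48 h incubation; percent growth measured; values under 10 scored active.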 Values without a mark were called inactive. Calls of active or inactive are those of the source.

Assay in all cases: NCI-60 one-dose screen, 48 h (100 = growth as untreated, 0 = no growth, -100 = all killed)
What all share (conditions): 10 µM unless noted

Test [1] has as its system SK-MEL-2 melanoma.
The subject of test [2] is EKVX NSCLC.
The test system of test [3] is SN12C renal.
For test [4], the system named is UO-31 renal.
Test [5] deals with TK-10 renal.
The test system of test [6] is ACHN renal.
Test [7] concerns CAKI-1 renal.
The test system of test [8] is A498 renal.
The subject of test [9] is CCRF-CEM leukemia.
Test [10] relates to MOLT-4 leukemia.

For `COc1cc(/C=C/C(=O)c2ccc(C)cc2)ccc1Oc1nc(Nc2ccc(F)cc2)nc(N(C)C)n1`, the growth in test [1] is 44.9%; in test [2], 60.6%; in test [3], 17.4%; in test [4], 36.2%; in [5], 77.3%; in test [6] it was 3.65% (active). In addition, the growth is 35.6% in test [7], 66.3% in [8], 17% in test [9] and 9.34% (active) in test [10].

Consider `C=C1CC[C@@H]2[C@]3(C)COC(c4cn[nH]c4-c4cccc(Cl)c4)O[C@@H]3CC[C@@]2(C)[C@@H]1C/C=C1/C(=O)OCC1O` (stereo not given in full), for which the growth in test [1] was -23.7% (active); in test [2], 8.03% (active); in test [3] it was -69.6% (active); in test [4] it was -94.4% (active); in test [5], 3.28% (active); in test [6] it was -87.4% (active). Also, the growth in test [7] is 32.6%; in test [8], 151%; in test [9], -14.9% (active); in test [10], 12.7%.

For the molecule `CSc1ccc(C(=O)Nc2ccc3nnn(/C(C#N)=C/c4ccccn4)c3c2)cc1`, the growth is -82% (active) in test [1]; -86.4% (active) in [2]; -4.37% (active) in test [3]; -100% (active) in [4]; -74% (active) in test [5]; -93.2% (active) in test [6]. The growth in test [7] was 4.99% (active); in test [8], 59.3%; in test [9] it was 12.6%; in test [10] it was 12.1%.

Take `CC1=C(C(=O)c2ccccc2)C(c2cccc(Cl)c2Cl)n2c(nc3ccccc32)N1` (stereo not given): the growth in [1] is 76%; in test [2], 46.3%; in [3], 53.6%; in test [4], 67.7%; in test [5] it was 102%; in test [6] it was 71.9%. Moreover, the growth was 47% in test [7], 116% in test [8], 40.5% in test [9] and 45.6% in [10].

As for `CCOC(=O)C(N=Nc1ccc(S(=O)(=O)N=C(N)N)cc1)C(C)=O` (stereo not given), the growth in test [1] was 119%; in test [2], 111%; in [3], 101%; in test [4], 97.6%; in test [5], 88.6%; in test [6], 98.2%. The growth in test [7] was 96.3%; in test [8], 102%; in test [9], 101%; in [10], 110%.

For the molecule `COc1ccc(-c2nc3cc(C)ccc3n2CC(=O)N=Nc2c(O)[nH]c3ccc(Br)cc23)cc1`, the growth in test [1] was 61.6%; in test [2], -36.5% (active); in [3] it was -57.8% (active); in test [4], 53.5%; in test [5], 25.6%; in [6], 15.5%. The growth is 54.6% in test [7], 136% in [8], 58.8% in test [9] and 23.3% in [10].

Take `O=C(CCN1C(=O)/C(=C/c2ccc(F)cc2)SC1=S)N1CCOCC1`: the growth was 65.9% in [1]; 87.2% in test [2]; 53% in [3]; 51.1% in [4]; 85.6% in [5]; 63.6% in test [6]. The growth is 88.4% in test [7], 72.5% in test [8], 66.6% in [9] and 84% in test [10].

Take `COc1cccc(-c2c(C#N)c(-c3ccc(Cl)cc3)nc3n[nH]c(-c4ccc(Cl)cc4)c23)c1`: the growth is 53.1% in [1]; 33.9% in test [2]; 44.8% in test [3]; 35.2% in [4]; 71.8% in test [5]; 56.2% in test [6]. The growth is 39.1% in test [7], 100% in test [8], 23.7% in test [9] and 2.7% (active) in test [10].

As to `NS(=O)(=O)c1ccc(N=Nc2c(O)n(CC(=O)Nc3ccccc3Cl)c3ccccc23)cc1`, the growth in test [1] is 9.55% (active); in [2], 38.1%; in test [3], 27.6%; in test [4], 2.95% (active); in [5], 63%; in [6], 6.65% (active). Further, the growth in test [7] is 16.6%; in [8], 80.2%; in test [9] it was 50.5%; in [10] it was 26.7%.

Regarding `Clc1cccc(Cl)c1/C=C/c1cc(/C=C/c2ccc(Br)cc2)c2ccccc2n1`, the growth in test [1] is 123%; in [2] it was 89.8%; in [3], 93.2%; in test [4] it was 70.2%; in [5], 126%; in test [6], 100%. Besides, the growth in test [7] is 73.4%; in test [8] it was 142%; in [9], 85%; in test [10] it was 84.8%.

As for `S=C(Nc1ccc(OCc2nc3ccccc3[nH]2)cc1)NC1CCCCC1`, the growth in test [1] was 123%; in [2] it was 104%; in test [3], 87.8%; in [4], 96.8%; in [5] it was 130%; in test [6], 101%. Moreover, the growth in test [7] is 100%; in test [8], 150%; in test [9], 95%; in test [10] it was 98.3%.

As for `COc1c(F)ccc(C(=O)Nc2ccc3nc(NC(=O)C4CCCN(S(=O)(=O)c5ccc(Br)s5)C4)sc3c2)c1F` (stereo not given), the growth is 81.8% in [1]; 81.2% in test [2]; 85.9% in test [3]; 77.6% in [4]; 116% in test [5]; 77.2% in [6]. The growth in test [7] was 82.6%; in test [8], 104%; in test [9] it was 75%; in test [10] it was 48.5%.

With `CC1=C(C(=O)c2ccccc2)C(c2ccc(-n3cncn3)cc2)n2c(nc3ccccc32)N1` (stereo not given), the growth in test [1] is 101%; in [2], 64.4%; in [3], 79.4%; in [4], -22.7% (active); in [5], 104%; in test [6], 88.8%. Also, the growth in [7] is 62.8%; in [8], 113%; in test [9], 70.9%; in [10], 66.9%.

Take `C=CC(=O)Nc1ccc(C)c(Oc2ccc(Cl)cc2)c1`: the growth was 41.8% in [1]; 62.6% in [2]; 45.3% in test [3]; 24.4% in test [4]; 74% in test [5]; 65.4% in test [6]. In addition, the growth was 61.7% in test [7], 58.5% in [8], 57.9% in [9] and 45.3% in test [10].

`COc1c(F)ccc(C(=O)Nc2ccc3nc(NC(=O)C4CCCN(S(=O)(=O)c5cccc(Cl)c5)C4)sc3c2)c1F` (stereo not given): the growth in test [1] is 88.5%; in [2], 92.8%; in [3], 84.3%; in test [4], 75.2%; in test [5], 118%; in [6] it was 82.4%. Further, the growth in [7] was 74.4%; in test [8], 113%; in test [9], 85.3%; in [10], 42.8%.

As to `COc1ccc(-c2c(Nn3cnnn3)no[n+]2[O-])cc1`, the growth was 82.5% in test [1]; 53.7% in [2]; 33.3% in [3]; 20.8% in test [4]; 62.5% in test [5]; 34.1% in test [6]. Further, the growth in [7] is 25.7%; in test [8], 63.9%; in test [9] it was 40.6%; in test [10] it was 27.9%.

For the molecule `COc1ccc(NC(=O)[C@H](CO)NC(=O)OC(C)(C)C)cc1C(=O)Nc1cccc(C2CC(=O)c3c(cc(OC)c(OC)c3OC)O2)c1` (stereo not given in full), the growth in test [1] is 53.1%; in [2] it was 81.2%; in test [3] it was 49%; in test [4], 40.4%; in test [5], 103%; in test [6], 56.2%. The growth is 38.6% in test [7], 105% in test [8], 23.3% in test [9] and 16.2% in test [10].

With `Cn1cc(-c2nc(N)nnc2-c2c[nH]c3ccc(Br)cc23)c2cc(Br)cnc21`, the growth was 13.1% in [1]; 30.4% in test [2]; 11.3% in test [3]; 10.4% in [4]; 47.4% in test [5]; 6.39% (active) in [6]. In addition, the growth is -8.15% (active) in test [7], -14.3% (active) in test [8], 0.493% (active) in [9] and -2.69% (active) in test [10].

As to `O=C(Cn1nc(-c2ccccc2)ccc1=O)N/N=C/c1ccc(N2CCOCC2)cc1`, the growth in test [1] was 98.1%; in [2] it was 95.3%; in test [3], 94.9%; in [4], 75.8%; in test [5] it was 103%; in test [6], 95.7%. Also, the growth in test [7] was 90.8%; in test [8], 84%; in test [9], 92.5%; in test [10], 98.1%.

With `CN(C)CCOc1ccc(C(=O)C2[C@H](c3ccc(Cl)cc3)[C@@H](c3ccccc3)NC23C(=O)Nc2ccc(Br)cc23)cc1` (stereo not given in full), the growth in test [1] is 54.1%; in test [2] it was 12.3%; in test [3], 7.21% (active); in [4], 32.8%; in test [5] it was 90.2%; in [6], -27.9% (active). The growth in test [7] was 18.5%; in test [8] it was 96%; in [9], 43.9%; in [10], -52.3% (active).

For the molecule `CC(=O)Nc1ccc(C(=O)NC(=S)Nc2ccc(S(N)(=O)=O)cc2)cc1`, the growth was 97.1% in test [1]; 90.1% in [2]; 91.7% in [3]; 80.7% in test [4]; 89.1% in [5]; 102% in test [6]. The growth in test [7] is 87.9%; in [8], 104%; in test [9], 100%; in test [10] it was 111%.

On to `COc1cc2oc(-c3cccc(C(=O)Nc4ccc(Cl)cc4)c3)cc(=O)c2c(OCCNC(=O)[C@H](CCC(=O)OC(C)(C)C)NC(=O)OC(C)(C)C)c1OC`, for which the growth in [1] is 106%; in test [2], 90.7%; in test [3], 91.9%; in test [4], 74.4%; in [5], 109%; in test [6], 93.7%. The growth in [7] is 69.4%; in test [8], 113%; in test [9], 95.3%; in [10], 71.6%.

`S=C(NCCc1ccccc1)Nc1ccc(OCc2nc3ccccc3[nH]2)cc1`: the growth was 121% in test [1]; 101% in [2]; 96.8% in test [3]; 84.3% in [4]; 112% in [5]; 104% in test [6]. Further, the growth is 87.3% in [7], 111% in [8], 96.7% in test [9] and 100% in test [10].

Regarding `Cc1ccc(C(=O)C(c2c[nH]c3ccccc23)c2c[nH]c3ccccc23)cc1`, the growth in test [1] was 72.4%; in test [2], 56.5%; in [3] it was -12.8% (active); in test [4] it was 26.4%; in [5] it was 111%; in [6], 17.9%. In addition, the growth in [7] was 18.7%; in [8], 108%; in [9], 5.91% (active); in test [10], 5.7% (active).

On to `CC1=C(C#N)C2=NNCC(c3ccccc3)=NN2C(c2ccccc2)=C1`, for which the growth is 113% in test [1]; 99.7% in [2]; 105% in [3]; 91.2% in test [4]; 103% in test [5]; 110% in test [6]. Moreover, the growth in test [7] was 99.8%; in test [8] it was 132%; in test [9], 110%; in test [10], 114%.

`O=C(NNc1ccccc1)n1c(=O)c2ccccc2c(=O)n1-c1ccccc1`: the growth in [1] was 117%; in test [2], 91.3%; in test [3], 85.9%; in test [4] it was 81.5%; in test [5], 95%; in test [6] it was 93.7%. The growth in test [7] is 77.2%; in [8] it was 101%; in [9] it was 99.5%; in test [10], 91.3%.
